Results reported in the supplement of paper PMC6555819.

Legend:
Assay in all cases: PBM binding z-score (relative to random genomic background probes); higher = stronger binding; sequences stand for … in GC…GCGATTGACAGCGTAGAATGAAGG
[1] = system: FXR:RXRa (NR concentration 270 nM, RXRa partner concentration 90 nM)
Method in brief: (§1)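 Binding z-scores take random background probes as their reference. They come from custom Agilent 4×180K protein-binding microarrays incubated 1 h with ligand-free nuclear receptor dimers, with antibodies against each partner (one per run) detecting binding. Scanned fluorescence was regression-normalized.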

[2] = system: LXRa:RXRa (NR concentration 270 nM, RXRa partner concentration 90 nM)
Method in brief: as §1

[3] = system: LXRa homodimer (NR concentration 270 nM)
Method in brief: as §1

[4] = system: LXRb:RXRa (NR concentration 270 nM, RXRa partner concentration 90 nM)
Method in brief: as §1

[5] = system: LXRb homodimer (NR concentration 270 nM)
Method in brief: as §1

[6] = system: PPARa:RXRa (NR concentration 270 nM, RXRa partner concentration 90 nM)
Method in brief: as §1

[7] = system: PPARg:RXRa (NR concentration 180 nM, RXRa partner concentration 90 nM)
Method in brief: as §1

[8] = system: PPARg:RXRa 270nM:90nM, anti-RXR (NR concentration 270 nM, RXRa partner concentration 90 nM)
Method in brief: as §1

[9] = system: PPARg:RXRa 30nM:10nM, anti-RXR (NR concentration 30 nM, RXRa partner concentration 10 nM)
Method in brief: as §1

[10] = system: PPARg:RXRa 90nM:30nM, anti-RXR (NR concentration 90 nM, RXRa partner concentration 30 nM)
Method in brief: as §1

| Sequence | PBM binding z-score [1] | PBM binding z-score [2] | PBM binding z-score [3] | PBM binding z-score [4] | PBM binding z-score [5] | PBM binding z-score [6] | PBM binding z-score [7] | PBM binding z-score [8] | PBM binding z-score [9] | PBM binding z-score [10] |
| --- | --- | --- | --- | --- | --- | --- | --- | --- | --- | --- |
| TCTTGTAGATTAAAGGTTAAGAAAGCCGAAGCCT | 1.25 | 1.98 | 0.568 | 1.82 | 0.134 | 3.56 | 5.78 | 6.6 | 6.85 | 7.33 |
| TCTACTAGTTGAAGGGCAACCGACGAGTCCGTTT | 0.338 | 0.156 | -0.296 | 0.212 | -0.37 | 0.726 | 0.214 | 1.58 | 3.03 | 2.48 |
| CGTCCAAGGCCATAGGAGGTCAGTGAAGACAGAT | 2.46 | 3.14 | 0.814 | 1.69 | -0.756 | 2.21 | 0.688 | 0.571 | -0.185 | 0.133 |
| GCGAATGGGGCATCAGCAGGTTACCATAACTTAA | -0.164 | -0.221 | -0.232 | 0.924 | -0.446 | 0.796 | 0.281 | -0.0121 | -0.215 | -0.384 |
| AATACAGGGTCATCGTAGGCCAGAGTGCGCACAG | 7.13 | 6.46 | 2.47 | 4.75 | 1.07 | 5.99 | 6.7 | 6.16 | 2.72 | 4.73 |
| TCTCGGAGGACATGAAAGGTCAGAGCTCGACATC | 2.65 | 3.67 | 2.92 | 3.09 | -0.221 | 3.34 | 1 | 2.68 | 2.8 | 2.61 |
| TAGCCTAGGTCATGGGCCAGTATTCCACGCGAAC | 4.39 | 3.5 | 0.0514 | 2.3 | -0.499 | 4.12 | 3.67 | 3.49 | 1.17 | 2.47 |
| ATCTCGAGGTAAAAGTTCAGTGAATCCCGAGGAT | 1.26 | 1.85 | 0.551 | 1.28 | 0.304 | 3.44 | 5.01 | 5.51 | 4.17 | 5.67 |
| GCTCGGAGGACAAGGTCAGAGTTTTGTCCGTAGA | 1.98 | 1.71 | -0.00501 | 1.56 | -0.35 | 2.42 | 0.985 | 1.89 | -0.291 | 0.859 |
| CTCGAAAGGTCGGATGAGGTGAGTATACGGATAA | 2.61 | 2.09 | 0.0368 | 1.69 | -0.334 | 3.17 | 1.02 | 1.66 | 0.432 | 0.958 |
| CCGACTGGGGCATAAGGTAACCATAAGCCAGCCC | 0.215 | 0.187 | -0.284 | -0.112 | -1.47 | 1.08 | 2.79 | 3.22 | 1.32 | 3.24 |
| CCTATTAGTTGACCATAAGGTCAACCGAAGCTCG | 4.88 | 4 | 3.35 | 3.83 | 1.73 | 4.06 | 1.48 | 3.02 | 1.42 | 2.61 |
| TCTTCTAGGTCAACGATGGTCAGCTAATCTGCTA | 4 | 3.57 | 0.955 | 2.54 | 2.65 | 4.34 | 6.09 | 5.82 | 5.08 | 5.64 |
| CCTGCTACGTCATGGTCAGCTAATCTACAGTATG | -0.508 | -0.217 | -0.512 | -0.505 | -0.327 | -0.4 | 0.216 | -0.67 | -0.17 | -0.333 |
| GCGACTGGGGCATCAGCGGGTTACCATAACTTAA | -0.361 | -0.573 | -0.505 | 0.433 | -0.992 | 1.11 | 0.815 | 0.669 | -0.383 | 0.237 |
| CCAGACAGCTGAGAAGGTAACTCAGCCTCGATTA | -0.225 | -0.563 | -0.25 | -0.499 | -0.831 | -0.574 | -0.129 | -0.555 | -0.623 | -0.881 |
| TGAATGAGGTTATACGATCAGGGAACGTTGCAAA | 1.76 | 1.37 | -0.238 | 1.05 | -0.18 | 2.91 | 1.33 | 1.79 | 0.555 | 1.1 |
| TAGCCTAGGTCAGATCGGGCCACTATACGCTATA | 2.45 | 1.34 | -0.308 | 0.919 | -0.028 | 1.65 | 0.925 | 0.87 | -0.128 | 0.49 |
| TCGAGTCGGTTAGGGGCATTCAGAATGGCGTCGA | 0.0826 | -0.161 | -0.614 | 0.203 | -0.666 | 0.491 | -0.446 | 0.528 | 0.725 | 0.702 |
| ACTAGCAGGCCAAGGGTCACGCAAGATTAGTCCG | 3.81 | 3.6 | 0.279 | 3.53 | -0.566 | 5.24 | 9.04 | 7.85 | 7.41 | 7.99 |
| CGAACTAGGTCAGAACCGGACAGTGAAGGATGAT | 0.841 | 0.508 | -0.0192 | 0.198 | -0.379 | 2.72 | 4.56 | 4.31 | 1.5 | 3.4 |
| ATACCTAGGTGATCGTGAGGTCGTTGATACTAAC | 1.53 | 1.12 | 0.563 | 1.35 | 0.0825 | 1.55 | 0.632 | 0.766 | 0.387 | 0.954 |
| TTACTAAGGTGAAGGTCGTTGATCCCTCTGTAGA | 3.06 | 2.12 | 0.0636 | 2.08 | -0.257 | 3.76 | 5.8 | 6.91 | 5.91 | 7.51 |
| TAGGCTAGGTCATTGGGCCAGTATAGTACGCATC | 4 | 2.77 | 0.321 | 1.87 | 0.37 | 3.73 | 3.73 | 3.76 | 0.966 | 2.24 |
| CAAACTAGGTCAAGAGCTCAAAGTCCGCTTCCCG | 3.7 | 2.48 | 0.129 | 1.63 | 0.0048 | 4.61 | 7.37 | 6.8 | 4.34 | 6.56 |
